Results taken from PubChem BioAssay (NCI).
This is part of a sample that, as a whole, favours compounds with a hit. Of some 83,000 tested, about 20% had one in any assay.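 Results are percent growth after 48 hours of single-concentration exposure. 100 means growth as in untreated cells, lower positive values show inhibition; negative values down to -100 show cell death.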 The source made the active and inactive calls. The calls were made as follows: active = growth percent below 10; inactive = the rest.

How the values were obtained:
Experiment in all cases: NCI-60 one-dose screen, 48 h (100 = growth as untreated, 0 = no growth, -100 = all killed)
Conditions in all cases: 10 µM unless noted
NCI-H23 lung = tested on: NCI-H23 lung
NCI-H322M lung = tested on: NCI-H322M lung
HOP-62 NSCLC = tested on: HOP-62 NSCLC
NCI-H460 lung = tested on: NCI-H460 lung
HOP-92 NSCLC = tested on: HOP-92 NSCLC
NCI-H522 lung = tested on: NCI-H522 lung
A549/ATCC NSCLC = tested on: A549/ATCC NSCLC
786-0 renal = tested on: 786-0 renal
COLO 205 colon = tested on: COLO 205 colon
DU-145 prostate = tested on: DU-145 prostate
K-562 leukemia = tested on: K-562 leukemia
MALME-3M melanoma = tested on: MALME-3M melanoma
MDA-MB-231 breast = tested on: MDA-MB-231 breast
RXF 393 renal = tested on: RXF 393 renal
SF-268 CNS = tested on: SF-268 CNS
SF-295 CNS = tested on: SF-295 CNS
SF-539 CNS = tested on: SF-539 CNS
UACC-257 melanoma = tested on: UACC-257 melanoma
M14 melanoma = tested on: M14 melanoma

Measured: growth

O=S1(=O)OC(c2ccc(O)c(Cl)c2)(c2ccc(O)c(Cl)c2)c2ccccc21
inactive: NCI-H23 lung 97.8% | NCI-H322M lung 107% | HOP-62 NSCLC 99.5% | NCI-H460 lung 101% | HOP-92 NSCLC 60.6% | NCI-H522 lung 93.4% | A549/ATCC NSCLC 99.1% | 786-0 renal 110% | COLO 205 colon 103% | DU-145 prostate 103% | K-562 leukemia 113% | MALME-3M melanoma 114% | MDA-MB-231 breast 109% | RXF 393 renal 105% | SF-268 CNS 96.9% | SF-295 CNS 103% | SF-539 CNS 93.3% | UACC-257 melanoma 98.9% | M14 melanoma 105%

CN(C)C1CCN(C(=O)c2ccc(NC(=O)Nc3ccc(-c4nc(N5CCOCC5)nc(N5CCOCC5)n4)cc3)cc2)CC1
inactive: K-562 leukemia 14.4% [2.5 µM] | MDA-MB-231 breast 17.2% [2.5 µM] | SF-268 CNS 10.6% [2.5 µM]
active: NCI-H23 lung 8.52% [2.5 µM] | NCI-H322M lung -30.3% [2.5 µM] | HOP-62 NSCLC -21.5% [2.5 µM] | NCI-H460 lung 6.4% [2.5 µM] | HOP-92 NSCLC -32% [2.5 µM] | NCI-H522 lung 8.88% [2.5 µM] | A549/ATCC NSCLC -25.2% [2.5 µM] | 786-0 renal -10.7% [2.5 µM] | COLO 205 colon -31.4% [2.5 µM] | DU-145 prostate 2.99% [2.5 µM] | MALME-3M melanoma -34.1% [2.5 µM] | RXF 393 renal -40.4% [2.5 µM] | SF-295 CNS -31.1% [2.5 µM] | SF-539 CNS -53% [2.5 µM] | UACC-257 melanoma -40% [2.5 µM] | M14 melanoma 7.46% [2.5 µM]

CNC(=O)c1c(C)oc2cc(Oc3ncnc4cc(OC)c(OC)cc34)ccc12
inactive: NCI-H23 lung 93.8% | NCI-H322M lung 93.9% | HOP-62 NSCLC 82.9% | NCI-H460 lung 106% | HOP-92 NSCLC 81.1% | NCI-H522 lung 89.5% | A549/ATCC NSCLC 81.1% | 786-0 renal 102% | COLO 205 colon 108% | DU-145 prostate 101% | K-562 leukemia 88.4% | MALME-3M melanoma 104% | MDA-MB-231 breast 101% | RXF 393 renal 66.4% | SF-268 CNS 70.7% | SF-295 CNS 96% | SF-539 CNS 41.6% | UACC-257 melanoma 86.6% | M14 melanoma 98.2%

CC(=O)OC1Oc2ccccc2-c2oc(=O)c(-c3cc4ccc(N(C)C)cc4oc3=O)cc21 (stereo unspecified)
inactive: NCI-H23 lung 36.4% | NCI-H322M lung 69.4% | HOP-62 NSCLC 69.4% | NCI-H460 lung 75.4% | A549/ATCC NSCLC 61.2% | 786-0 renal 55.2% | COLO 205 colon 67.3% | DU-145 prostate 19.1% | MDA-MB-231 breast 59.5% | SF-268 CNS 73.1% | SF-539 CNS 69.4% | M14 melanoma 47.2%
active: HOP-92 NSCLC -3.58% | NCI-H522 lung 6.65% | K-562 leukemia 1.45% | MALME-3M melanoma 4.74% | SF-295 CNS 6.73%

Fc1ccc(NCc2cn(-c3ccccc3)nc2-c2ccc(OCc3ccccc3)cc2)cc1Cl
inactive: NCI-H23 lung 82% | NCI-H322M lung 105% | HOP-62 NSCLC 76.6% | NCI-H460 lung 110% | HOP-92 NSCLC 91.2% | NCI-H522 lung 58.5% | A549/ATCC NSCLC 83.3% | 786-0 renal 88.7% | COLO 205 colon 100% | DU-145 prostate 107% | K-562 leukemia 89.8% | MDA-MB-231 breast 72.7% | RXF 393 renal 112% | SF-268 CNS 92.2% | SF-295 CNS 87% | SF-539 CNS 93.3% | M14 melanoma 88.1%

COc1cc(Nc2c(C#N)cnc3cc(OCCCN4CCN(C)CC4)c(OC)cc23)c(Cl)cc1Cl
active: COLO 205 colon 6.9% | MALME-3M melanoma 1.06% | UACC-257 melanoma -8.01%
inactive: NCI-H23 lung 61.5% | NCI-H322M lung 13.3% | HOP-62 NSCLC 61.3% | NCI-H460 lung 38.6% | HOP-92 NSCLC 98% | NCI-H522 lung 14.5% | A549/ATCC NSCLC 36.1% | 786-0 renal 67.7% | DU-145 prostate 46% | K-562 leukemia 22.7% | MDA-MB-231 breast 62.3% | RXF 393 renal 59% | SF-268 CNS 70.5% | SF-295 CNS 83.7% | SF-539 CNS 94.4% | M14 melanoma 13%

C=C1C(=O)O[C@H]2[C@H]1CC/C(C=Nc1c(N)cc(C(F)(F)F)cc1C(F)(F)F)=C\CC[C@@]1(C)O[C@@H]21
active: NCI-H23 lung -29% | NCI-H460 lung -17.9% | HOP-92 NSCLC -39.9% | NCI-H522 lung -55.4% | 786-0 renal -66.5% | COLO 205 colon -59.7% | DU-145 prostate 5.82% | K-562 leukemia -4.88% | MDA-MB-231 breast -49.5% | RXF 393 renal -81.6% | SF-268 CNS 1.5% | SF-539 CNS -84.5% | M14 melanoma -61.2%
inactive: NCI-H322M lung 49.3% | HOP-62 NSCLC 21.3% | A549/ATCC NSCLC 11.9% | SF-295 CNS 49.7%

O=C(Cc1ccc(/C=C/C(=O)c2ncc[nH]2)cc1)Nc1ccc(Br)cc1
active: HOP-62 NSCLC 3.97% | NCI-H460 lung -3.31% | 786-0 renal -27% | K-562 leukemia 1.86% | SF-539 CNS -51.1%
inactive: NCI-H23 lung 34.8% | NCI-H322M lung 58.1% | HOP-92 NSCLC 77.4% | NCI-H522 lung 13.2% | A549/ATCC NSCLC 39.4% | COLO 205 colon 20.7% | DU-145 prostate 19.9% | MALME-3M melanoma 74.4% | MDA-MB-231 breast 10% | RXF 393 renal 19.4% | SF-268 CNS 22.2% | SF-295 CNS 26.9% | UACC-257 melanoma 69.8% | M14 melanoma 31.4%
